The results in this text go back to PubChem BioAssay (Tox21).

Results filed as inconclusive are left out. Entries that show only a call come without a potency. Values without a mark were called inactive. Active and inactive are the calls of the source. Calls follow the shape of the dose curve; as a rule, active = well fitted activation curve with a large enough effect in the signal ratio in the repeat runs (not every such curve was filed as active); inconclusive = weak or mixed curves, or effect the other way; inactive = flat fitted curve, though single readings scatter; the % refers to the signal ratio.

In the assay the target is Estrogen receptor beta (Homo sapiens) (UniProt Q92731). Description: qHTS assay to identify small molecule agonists of the estrogen receptor beta (ER-beta) signaling pathway (AID 1259377). Conditions: ER-beta-UAS-bla HEK293T, beta-lactamase FRET ratio, 16 h; series mostly up to 92.4 µM. The source says: U.S. Tox21 Program National Center for Advancing Translational Sciences [NCATS] NIH Chemical Genomics Center [NCGC] U.S. Environmental Protection Agency [EPA] National Institutes of Environmental Health Sciences [NIEHS] National Toxicology Program [NTP] U.S. Food and Drug Administration [FDA] Tox21 Assay Overview: Estrogen receptor (ER), a nuclear hormone receptor, plays an important role in development, metabolic homeostasis and reproduction. Two subtypes of ER, ER-alpha and ER-beta, have similar expression patterns with some uniqueness in both types. Endocrine disrupting chemicals (EDCs) and their interactions with steroid hormone receptors like ER causes disruption of normal endocrine function. To identify the compounds that activate ER signaling, an ER beta-UAS-bla GripTite cell line (Life technologies, Madison, WI, USA) containing a beta-lactamase reporter gene under the control of an Upstream Activator Sequence (UAS) was used to screen Tox21 10K compound library.
Sequence of Estrogen receptor beta (Homo sapiens) (Q92731 whole entry, looked up): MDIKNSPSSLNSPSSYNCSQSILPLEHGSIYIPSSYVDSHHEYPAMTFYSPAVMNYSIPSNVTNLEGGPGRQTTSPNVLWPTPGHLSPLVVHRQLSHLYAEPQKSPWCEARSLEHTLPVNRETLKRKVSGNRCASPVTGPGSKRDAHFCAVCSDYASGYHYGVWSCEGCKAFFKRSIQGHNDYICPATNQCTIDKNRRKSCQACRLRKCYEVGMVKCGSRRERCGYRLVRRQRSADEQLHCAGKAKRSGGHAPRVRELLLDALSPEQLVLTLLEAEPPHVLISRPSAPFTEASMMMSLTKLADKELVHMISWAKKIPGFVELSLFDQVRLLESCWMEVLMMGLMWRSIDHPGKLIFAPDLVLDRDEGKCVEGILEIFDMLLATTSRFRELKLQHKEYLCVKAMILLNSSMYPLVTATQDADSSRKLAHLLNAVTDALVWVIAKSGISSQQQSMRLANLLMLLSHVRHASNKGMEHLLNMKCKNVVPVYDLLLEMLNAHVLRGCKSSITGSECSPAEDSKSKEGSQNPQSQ
Tox21 Assay Protocol Summary: ER-beta-UAS-bla HEK293T cells were dispensed at 2,000 cells/5 uL of assay medium containing 2% charcoal stripped FBS per well into black wall/clear-bottom 1536-well plates using a Multidrop Combi (ThermoFisher Scientific, Waltham, MA) dispenser. After the assay plates were incubated at a 37C and 5% CO2 for 6 hr, 23 nL of compounds dissolved in DMSO, positive controls or DMSO only was transferred to the assay plate by a Pintool station (Kalypsys, San Diego, CA). The plates were incubated at 37C and 5% CO2 for 16 hr. Then 1 uL of LiveBLAzerTM B/G FRET substrate was added using a BioRAPTR FRD (Flying Reagent Dispenser, Aurora Discovery, San Diego, CA). After the plates were incubated at room temperature for 2 hours, fluorescence intensity was measured by an Envision plate reader (PerkinElmer, Shelton, CT).
For `CC(C)(O)CCc1ccccc1`, the Potency entry is “inactive”.

Consider `Cc1cc([N+](=O)[O-])ccc1N`, for which the Potency result was “inactive”.

Consider `CCCCCc1ccco1`, for which the Potency entry was “inactive”.

With `CC1=CC[C@@H]2C[C@H]1C2(C)C`, the activation was -1.23% [at 19 µM].

Turning to `CC(C)(C)NCC(O)COc1cccc2c1C[C@H](O)[C@H](O)C2` (stereo not given in full), the Potency entry was “inactive”.

Regarding `CCOCCC(=O)OCC`, the Potency result was “inactive”.

For the molecule `CCCCCCC(O)CCCCCCCCCCC(=O)OC` (stereo not given), the Potency result is “inactive”.

`Cc1cn([C@H]2C[C@H](F)[C@@H](CO)O2)c(=O)[nH]c1=O`: the Potency result was “inactive”.

On to `C=C(C)c1ccccc1`, for which the Potency result is “inactive”.

Regarding `CC(=O)OC(C)C[N+](C)(C)C` (stereo not given), the Potency entry is “inactive”.

For `CC1=C2[C@@H]([C@H](C)CC[C@H]2/C=C(\C)C(=O)O)[C@H](O)C1`, the Potency entry is “inactive”.

For `CCN(Cc1cccc(S(=O)(=O)O)c1)c1ccc(C(=C2C=CC(=[N+](CC)Cc3cccc(S(=O)(=O)O)c3)C=C2)c2ccc(O)cc2S(=O)(=O)[O-])cc1`, the Potency result was “inactive”.

`CCC(=O)OCc1ccc(OC)cc1`: the Potency result is “inactive”.

Turning to `Nc1ccn([C@H]2CS[C@@H](CO)O2)c(=O)n1`, the Potency entry is “inactive”.

`CC(=O)c1ccc[nH]1`: the Potency entry is “inactive”.

In the case of `CCNc1nc(N)nc(Cl)n1`, the Potency entry is “inactive”.

On to `O=P(O)(O)Oc1ccccc1`, for which the Potency result is “inactive”.

Consider `O=[N+]([O-])C1(Br)COCOC1`, for which the Potency result was “inactive”.

Regarding `COc1cc(S(=O)(=O)Nc2ccccc2)c(OC)cc1N`, the Potency result is “inactive”.

For `CC[C@H]1OC(=O)[C@H](C)[C@@H](O[C@H]2C[C@@](C)(OC)[C@@H](O)[C@H](C)O2)[C@H](C)[C@@H](O[C@@H]2O[C@H](C)C[C@H](N(C)C)[C@H]2O)[C@](C)(O)C[C@@H](C)C(=O)[C@H](C)[C@@H](O)[C@]1(C)O`, the Potency result is “inactive”.

In the case of `Cc1cccc2sc(N)nc12`, the Potency result is “inactive”.

Consider `COc1ccc(N)c([N+](=O)[O-])c1`, for which the Potency entry is “inactive”.

For `O=C1OC(=O)c2c(Br)c(Br)c(Br)c(Br)c21`, the Potency result was “inactive”.

For `Cc1cc(CCCOc2c(C)cc(-c3noc(C(F)(F)F)n3)cc2C)on1`, the Potency entry is “inactive”.

For `CCOC(=O)C(C)O` (stereo not given), the Potency entry is “inactive”.

For the molecule `C=CC(=O)O`, the Potency entry is “inactive”.

On to `O=C(O)c1cc(Cl)cc(Cl)c1O`, for which the Potency entry is “inactive”.

Regarding `CN1C(CSCC(F)(F)F)Nc2cc(Cl)c(S(N)(=O)=O)cc2S1(=O)=O` (stereo not given), the Potency result was “inactive”.

Regarding `CCCc1nc2c(C)cc(-c3nc4ccccc4n3C)cc2n1Cc1ccc(-c2ccccc2C(=O)O)cc1`, the Potency entry was “inactive”.

On to `CCCCCCOC(=O)CCCCC`, for which the Potency entry is “inactive”.

For `CC(C)c1ccc(C(=O)N=C(N)N)cc1S(C)(=O)=O`, the Potency entry is “inactive”.

Consider `CC1CCCO1` (stereo not given), for which the Potency entry was “inactive”.

As to `CCC(CO)(CO)CO`, the Potency entry is “inactive”.

`C[C@@H]1C[C@H]2[C@@H]3CCC4=CC(=O)C=C[C@]4(C)[C@@]3(F)[C@@H](O)C[C@]2(C)[C@@]1(O)C(=O)COP(=O)(O)O`: the Potency entry is “inactive”.

As to `Cc1cc(CCC(=O)OCCOCCOCCOC(=O)CCc2cc(C)c(O)c(C(C)(C)C)c2)cc(C(C)(C)C)c1O`, the Potency entry was “inactive”.

Take `CC(C)COC(=O)COc1cc(Cl)c(Cl)cc1Cl`: the Potency entry was “inactive”.

In the case of `COC(=O)C1=C(C)NC(C)=C(C(=O)OC(C)(C)CN(C)CCC(c2ccccc2)c2ccccc2)C1c1cccc([N+](=O)[O-])c1` (stereo not given), the Potency result is “inactive”.

For the molecule `O=C(O)c1ccc(O)cc1O`, the Potency result is “inactive”.

As to `c1ccc(CCCc2ccncc2)cc1`, the Potency entry is “inactive”.

As to `O=S(=O)(Cl)c1c(Cl)cccc1Cl`, the Potency result was “inactive”.
